Source: PubChem (several laboratories)
An excerpt weighted towards active compounds, which were near 2.8% of everything screened.
KKLEB cytotox: cytotoxicity in KKLEB CF airway cells, primary screen, cytotoxicity control for CF NF-kB inhibitor project, cell-based, uHTS, fluorescence assay plates. KKLEB CF airway cells viability, ATPlite luminescence, overnight; active compounds read low; cells stimulated with P. aeruginosa culture filtrate. activity change (cytotoxicity), % at 5 µM. actives 0.36% (n = 360,000). AID 602141, 2011;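 active means corrected activity change at or below -50% at 5 µM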
Shn3 inh set2: reduction of Shn3 3'UTR firefly luciferase signal, primary screen, Schnurri-3 inhibitor project, cell-based, Clone20 osteoblasts, set 2; Clone20 osteoblast Shn3 3'UTR firefly luciferase, 24 h; inhibition, % at 12.5 µM; actives 0.52% (n = 360,000); AID 588674, 2011;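 active means mean inhibition of at least 75% with every replicate also reaching 75%; inconclusive means mean inhibition at least 75% but some replicate below; inactive means mean inhibition below 75%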;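 further: 0% = median of neutral control wells and 100% = pilot-screen positive control compound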
CF NFkB block: inhibitors of PAF-induced NF-kB signaling, primary screen, cell-based, GFP fluorescence, uHTS. KKLEB NF-kB-GFP reporter, GFP fluorescence overnight. inhibition, % at 5 µM. actives 0.86% (n = 360,000). AID 588850, 2011;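 active means at least 50% inhibition at 5 µM, scaled per plate between neutral and stimulator controls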;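 further: PAF is a Pseudomonas aeruginosa culture filtrate used as stimulus; plate controls were PAF-stimulated DMSO wells for no effect and unstimulated DMSO wells for full effect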
TRPM1 prom inh: inhibitors of MITF-dependent TRPM1 promoter reporter, primary screen, cell-based, SK-MEL-5, single point, luciferase; actives 0.83% (n = 330,000); SK-MEL-5 TRPM1 promoter luciferase, 24 h; inhibition, % at 12.5 µM;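 active means mean inhibition across replicates of 60% or more, whatever share of single replicates reaches that level; inconclusive means some that reach 60%, reason not given; inactive means mean inhibition across replicates below 60%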
HIF-2a inh: HIF-2a reporter inhibitors, primary screen, luminescence, 786-0 RCC cells; 786-0 RCC cells HIF-2a reporter, luciferase luminescence, overnight; inhibition, % at 18.8 µM; actives 0.72% (n = 360,000); AID 624352, 2012;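 active means inhibition of the luminescence signal of 40% or more relative to plate controls, in a single-dose primary screen at 18.75 µM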
Peg3 prom inh: Peg3 promoter-driven luciferase inhibitors, primary screen, cell-based, HeLa, luciferase luminescence; HeLa PEG-Prom luciferase reporter, overnight; inhibition, % at 20 µM; actives 1.7% (n = 360,000);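 active means inhibition of at least 50% at 20 µM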
An asterisk follows results filed as active.

What do the screens show for `COC(=O)c1cc(S(=O)(=O)N2CCN(c3ccccc3F)CC2)c[nH]1`?
KKLEB cytotox: -12; Shn3 inh set2: 30; CF NFkB block: 8; TRPM1 prom inh: 0; HIF-2a inh: 10; Peg3 prom inh: -1

What do the screens show for `CCCC(O)(c1ccccc1)C(CN1CCOCC1)c1ccccc1` (stereo not drawn)?
KKLEB cytotox: -2; Shn3 inh set2: 1; CF NFkB block: 13; TRPM1 prom inh: -3; HIF-2a inh: 10; Peg3 prom inh: 6

Results for O=C(O)C(C1CCCCC1)C1(O)CCCC1 (stereo not drawn) ?
KKLEB cytotox: -2; Shn3 inh set2: 9; CF NFkB block: 13; TRPM1 prom inh: 5; HIF-2a inh: 11; Peg3 prom inh: 6

Results for COc1ccc(CCNc2c3ccccc3nc3ccccc23)cc1OC ?
KKLEB cytotox: -17; Shn3 inh set2: 26; CF NFkB block: -1; TRPM1 prom inh: 21; HIF-2a inh: 51*; Peg3 prom inh: 73*

Results for Cc1ccc(S(=O)(=O)N(C)C[C@@H]2Oc3ncc(Br)cc3C(=O)N([C@H](C)CO)C[C@@H]2C)cc1 ?
KKLEB cytotox: 3; Shn3 inh set2: -11; CF NFkB block: 1; HIF-2a inh: 10; Peg3 prom inh: -15

How did O=C(CC(SCCO)c1ccc([N+](=O)[O-])cc1)c1ccco1 (stereo not drawn) do in these assays?
KKLEB cytotox: -16; Shn3 inh set2: -4; CF NFkB block: 42; TRPM1 prom inh: -4; HIF-2a inh: -10; Peg3 prom inh: 72*

Results for CCCCCCCCCCC[N+](C)(C)CC/C=C1/c2ccccc2Sc2ccc(Cl)cc21 ?
KKLEB cytotox: -29; Shn3 inh set2: 92*; CF NFkB block: 32; TRPM1 prom inh: -1; HIF-2a inh: -24; Peg3 prom inh: 108*

How did OC(Cc1cccc(Br)c1)c1ncc(-c2cccc(C(F)(F)F)c2)[nH]1 (stereo not drawn) do in these assays?
KKLEB cytotox: -11; Shn3 inh set2: 8; CF NFkB block: 16; HIF-2a inh: -26; Peg3 prom inh: 50*

How did COc1ccc2c(c1OC)C(=O)NC(C)=C(C(=O)OC(C)(C)C)C2O (stereo not drawn) do in these assays?
KKLEB cytotox: -2; Shn3 inh set2: -26; CF NFkB block: 14; TRPM1 prom inh: 9; HIF-2a inh: 0; Peg3 prom inh: 6

What do the screens show for `CC(C)(C)C1=CC(O)(c2ccccc2)C=C(C(C)(C)C)C1=O`?
KKLEB cytotox: 5; Shn3 inh set2: 7; CF NFkB block: 20; TRPM1 prom inh: 6; HIF-2a inh: 20; Peg3 prom inh: 78*

How did CCn1c(N)[n+](CC(=O)Nc2ccc(SC(F)F)cc2)c2ccccc21 do in these assays?
KKLEB cytotox: -12; Shn3 inh set2: 20; CF NFkB block: 15; TRPM1 prom inh: -1; HIF-2a inh: 3; Peg3 prom inh: 42

Results for CN(C)C(CNc1ccc(S(C)(=O)=O)cc1[N+](=O)[O-])Cc1ccccc1 (stereo not drawn) ?
KKLEB cytotox: 1; Shn3 inh set2: -8; CF NFkB block: 0; TRPM1 prom inh: 5; HIF-2a inh: -2; Peg3 prom inh: 10

How did C=CC[n+]1c(-c2ccc(OC)cc2)csc1NNC(=O)Nc1ccccc1 do in these assays?
KKLEB cytotox: 2; Shn3 inh set2: 22; CF NFkB block: 9; TRPM1 prom inh: 6; HIF-2a inh: -80; Peg3 prom inh: 1

What do the screens show for `CC(C)(c1ccccc1)c1ccc(OCCCN2CCNCC2)cc1`?
KKLEB cytotox: 2; Shn3 inh set2: 5; CF NFkB block: 6; TRPM1 prom inh: 31; HIF-2a inh: 16; Peg3 prom inh: 79*

Results for CN(C)CCCNc1cc(O)c2ncccc2c1 ?
KKLEB cytotox: -1; Shn3 inh set2: -5; CF NFkB block: 35; TRPM1 prom inh: 55; HIF-2a inh: 17; Peg3 prom inh: 81*

What do the screens show for `Cc1cc(NC(=O)c2cccc(Br)c2)n[nH]1`?
KKLEB cytotox: 0; Shn3 inh set2: -77; CF NFkB block: 5; TRPM1 prom inh: -53; HIF-2a inh: -230; Peg3 prom inh: 70*

What do the screens show for `O=C(NCc1cccnc1)/C(=C/c1ccc(-c2cccc(C(F)(F)F)c2)o1)NC(=O)c1ccccc1`?
KKLEB cytotox: -5; Shn3 inh set2: 10; CF NFkB block: -6; TRPM1 prom inh: 6; HIF-2a inh: 17; Peg3 prom inh: 25

Results for Cc1nn(-c2ccccc2)c(C)c1/C=N/NC(=O)CSc1nc2ccccc2c(=O)n1-c1ccc(Br)cc1 ?
KKLEB cytotox: -20; Shn3 inh set2: 28; CF NFkB block: 21; TRPM1 prom inh: -5; HIF-2a inh: 11; Peg3 prom inh: 58*

What do the screens show for `CC1CCc2nc(N)c(C#N)c(-c3cccnc3)c2C1` (stereo not drawn)?
KKLEB cytotox: -5; Shn3 inh set2: 21; CF NFkB block: 69*; TRPM1 prom inh: 4; HIF-2a inh: 13; Peg3 prom inh: 31

What do the screens show for `Cc1ccc(C(=O)COC(=O)c2nc(Cl)ccc2Cl)cc1`?
KKLEB cytotox: 8; Shn3 inh set2: -12; CF NFkB block: -5; TRPM1 prom inh: 5; HIF-2a inh: 13; Peg3 prom inh: -3

Results for Cc1ccc(NC(=O)CN(C)C(=O)COC(=O)c2ccc(Cl)cc2O)cc1 ?
KKLEB cytotox: 14; Shn3 inh set2: 5; CF NFkB block: -42; TRPM1 prom inh: 8; HIF-2a inh: 1; Peg3 prom inh: 9

What do the screens show for `CCN(C[C@H]1N[C@@](C)(C(=O)OC)[C@H]2C(=O)N(C)C(=O)[C@@H]12)C(=O)COc1ccccc1`?
KKLEB cytotox: 3; Shn3 inh set2: -25; CF NFkB block: -8; TRPM1 prom inh: 3; HIF-2a inh: 4; Peg3 prom inh: -12

What do the screens show for `CCN1/C(=C/C=C/C=C/C=C/c2sc3ccccc3[n+]2CC)Sc2ccccc21`?
KKLEB cytotox: -6; Shn3 inh set2: 78; CF NFkB block: 5; TRPM1 prom inh: 95*; HIF-2a inh: 13; Peg3 prom inh: 43

What do the screens show for `N#Cc1c([N+](=O)[O-])cc([N+](=O)[O-])cc1S(=O)(=O)Cc1ccccc1`?
KKLEB cytotox: -62*; Shn3 inh set2: 95*; CF NFkB block: 82*; TRPM1 prom inh: 93*; HIF-2a inh: 94*; Peg3 prom inh: 98*
